Experimental data taken from PubChem BioAssay (Tox21).
Records with an inconclusive call do not appear. Values without a mark were called inactive. Calls of active or inactive are those of the source. Calls come from the whole dose curve; as a rule, active = well fitted cell-killing curve with a large enough effect in the repeat runs; inconclusive = weak or mixed curves, or effect the other way; inactive = no such curve, though single readings can be large or run the other way.

test: qHTS assay for small molecule activators of the heat shock response signaling pathway - cell viability counter screen (AID 743209); conditions: HSE-bla HeLa viability, CellTiter-Glo luminescence, 5 h; series mostly up to 62.6 µM; note: nearly all actives have a fitted effect of over 50% in size
Source text: U.S. Tox21 Program National Center for Advancing Translational Sciences [NCATS] NIH Chemical Genomics Center [NCGC] U.S. Environmental Protection Agency [EPA] National Institutes of Environmental Health Sciences [NIEHS] National Toxicology Program [NTP] U.S. Food and Drug Administration [FDA] Tox21 Assay Overview: Various chemicals, environmental and physiological stress conditions may lead to the activation of heat shock response/ unfolded protein response (HSR/UPR). There are three heat shock transcription factors (HSFs) (HSF-1, -2, and -4) mediating transcriptional regulation of the human HSR. To identify the compounds that activate HSR signaling, HSE-bla HeLa cell line (Invitrogen, Carlsbad, CA, USA) containing a beta-lactamase reporter gene under the control of the heat shock response elements was used to screen Tox21 10K compound library. The cytotoxicity of the Tox21 compound library against the HSE-bla HeLa cell line was tested in parallel by measuring the cell viability using CellTiter-Glo assay (Promega, Madison, WI) in the same wells.
Tox21 Assay Protocol Summary: The CellSensor HSE-bla HeLa cells (Invitrogen, Carlsbad, CA, USA) were dispensed at 1500 cells/6uL/well into 1536-well black wall/clear bottom plates using a Multidrop combi (Thermo Fisher Scientific, Waltham, MA) dispenser. After the assay plates were incubated at 37 C and 5% CO2 overnight, 23 nL of compounds dissolved in DMSO, positive controls or DMSO only was transferred to the assay plate by a Pintool station (Kalypsys, San Diego, CA). The plates were incubated at 37 C for 5 h. After 1 uL of LiveBLAzerTM B/G FRET substrate was added using a Flying Reagent Dispenser (FRD, Beckman Coulter, Indianapolis, IN, USA), the plates were incubated at room temperature for 2.5 h, and fluorescence intensity was measured by an Envision plate reader (PerkinElmer, Shelton, CT). For cell viability readout that measures cytotoxicity, 3 ul/well of CellTiter-Glo reagent was added into the assay plates using a FRD. After 30 min incubation at room temperature, the luminescence intensity in the plates was measured using a ViewLux (PerkinElmer) plate reader.
% is set by controls: 0 for no effect and ±100 for the full control effect.

Compound | outcome | activity change, negative = cytotoxicity
COCCCOCCCOC | inactive | 
CCCCCCCCCCCC | inactive | 
CCCCOCCOCCOCc1cc2c(cc1CCC)OCO2 | inactive | 
Cc1c(NC(C)C)c(=O)n(-c2ccccc2)n1C | inactive | 
FC1(F)C(F)(F)C(F)(F)C2(F)C(F)(F)C(F)(F)C(F)(F)C(F)(F)C2(F)C1(F)F (stereo not given) | inactive | 
CC1=CC(C)C(C=O)CC1 (stereo not given) | inactive | 
NS(=O)(=O)c1ccccc1Cl | inactive | 
FC(F)OC(Cl)C(F)(F)F (stereo not given) | inactive | 
CCc1nccnc1CC | inactive | 
CN1CCCC1 | inactive | 
CC/C=C\CCOC(C)=O | inactive | 
N=C(N)c1ccc2cc(OC(=O)c3ccc(N=C(N)N)cc3)ccc2c1 | inactive | 
CC(C)=CCCC(C)CC(=O)O (stereo not given) | inactive | 
CCO[Si](CCC1CCC2OC2C1)(OCC)OCC (stereo not given) | inactive | 
Cc1ccc(=O)n(-c2ccccc2)c1 | inactive | 
CC(C(=O)O)c1ccc(CC2CCCC2=O)cc1 (stereo not given) | inactive | 
O=[N+]([O-])c1ccc(F)cc1F | inactive | 
O=c1[nH]c(=O)n([C@H]2C[C@H](O)[C@@H](CO)O2)cc1I | inactive | 
C[C@@H]1CCN(C(=O)[C@H](CCCN=C(N)N)NS(=O)(=O)c2cccc3c2NC[C@H](C)C3)[C@@H](C(=O)O)C1 | inactive | 
CC(=O)OC/C=C(\C)CC/C=C(\C)CCC=C(C)C | inactive | 

Compound | outcome | activity change, negative = cytotoxicity
CO[C@]12C[C@@H](COC(=O)c3cncc(Br)c3)CN(C)[C@@H]1Cc1cn(C)c3cccc2c13 | inactive | 
CC(=O)Nc1ccc(S(N)(=O)=O)cc1 | inactive | 
Brc1c(NC2=NCCN2)ccc2nccnc12 | inactive | 
COc1ccc2c(c1)CCCC2=O | inactive | 
NC(=O)COCCN1CCN(C(c2ccccc2)c2ccc(Cl)cc2)CC1 (stereo not given) | inactive | 
CC(C)(c1ccc(O)cc1)c1ccc(O)cc1 | inactive | 
CCN1CCC[C@H]1CNC(=O)c1cc(S(N)(=O)=O)ccc1OC | inactive | 
Cc1ccc(Cl)cc1Cl | inactive | 
O=C(O)CN(CCOCCOCCN(CC(=O)O)CC(=O)O)CC(=O)O |  | -15.4% [at 0.55 µM]
Cc1cc(O)cc2c1O[C@](C)(CCC[C@H](C)CCC[C@H](C)CCCC(C)C)CC2 | inactive | 
Cc1cc2c(cc1S(N)(=O)=O)S(=O)(=O)CCC2 | inactive | 
CCOC(=O)CC(C)=O | inactive | 
CCCN(CCC)CCc1cccc2c1CC(=O)N2 | inactive | 
COc1cc(C(=O)N2CCCCCCC2)cc(OC)c1OC | inactive | 
CN1C(=O)N(C)C(O)C1O (stereo not given) | inactive | 
CC(=O)Nc1c(I)cc(I)c(C(=O)O)c1I | inactive | 
CCOc1ccc(C(=O)OCCN(CC)CC)cc1 | inactive | 
C=C1CC[C@H]2C[C@@H]1C2(C)C | inactive | 
COc1ccc(CCN(C)CCCC(C#N)(c2cc(OC)c(OC)c(OC)c2)C(C)C)cc1OC (stereo not given) | inactive | 
Nc1cc(=O)[nH]c(N)n1 | inactive | 
